Screening data from PubChem.
RORg inh – inhibitors of mouse ROR gamma transcriptional activity. P51450. Drosophila S2 Gal4-RORgamma UAS-luciferase reporter, 20 h. Potency, µM (highest dose often 53.6 µM), for inactives: at the top dose activity change, negative = inhibition, hits mostly inhibitors. actives 5.4% (n = 310,000). AID 2551; further: potency means the concentration at half of the fitted maximal effect; on the % scale 0 is the no-effect control and ±100 the full control effect; nearly all actives have a fitted effect of over 60% in size
Target sequence (P51450 whole entry, looked up, the tested form may be a part): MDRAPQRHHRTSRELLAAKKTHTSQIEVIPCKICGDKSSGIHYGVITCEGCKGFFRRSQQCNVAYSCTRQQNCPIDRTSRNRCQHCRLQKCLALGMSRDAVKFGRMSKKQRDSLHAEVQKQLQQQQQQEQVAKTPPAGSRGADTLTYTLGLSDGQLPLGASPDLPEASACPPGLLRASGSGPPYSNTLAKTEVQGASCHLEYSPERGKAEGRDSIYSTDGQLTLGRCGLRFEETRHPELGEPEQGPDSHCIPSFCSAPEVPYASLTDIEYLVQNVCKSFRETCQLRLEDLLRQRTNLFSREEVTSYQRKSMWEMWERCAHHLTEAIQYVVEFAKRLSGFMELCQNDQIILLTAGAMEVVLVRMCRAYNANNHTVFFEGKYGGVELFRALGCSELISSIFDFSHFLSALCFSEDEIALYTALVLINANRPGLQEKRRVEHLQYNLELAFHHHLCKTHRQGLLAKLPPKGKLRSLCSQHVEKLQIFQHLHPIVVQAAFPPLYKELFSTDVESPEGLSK
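Stably transfected Drosophila Schneider cells are the test system, with ROR gamma fused to Gal4 and luciferase under UAS control; luminescence is read after 20 hr of 700 uM copper sulfate induction at ambient temperature.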
ELG1 repair inh – ELG1-dependent DNA repair inhibition | Potency, µM (top dose mostly 46.1 µM), for inactives: top-dose activity change, negative = inhibition, actives largely listed as inhibitors | actives 2.3% (n = 330,000) | HEK293T ELG1-luciferase reporter, luminescence, 16 h; DNA damage induced by 5-fluorouridine; further: potency means the concentration at half of the fitted maximal effect; on the % scale 0 is the no-effect control and ±100 the full control effect; nearly all actives have a fitted effect of over 55% in size
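In this reporter screen, reduction of luminescence relative to DMSO vehicle indicated activity. Compounds and 5-fluorouridine were added together to 2,000 cells per well, incubated for 16 hr at 37 °C, then developed with ONE-Glo.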
BRCA1 expr up – increases BRCA1 expression. Potency, µM (doses to about 46.1 µM), inactives show at the top dose activation, most hits filed as activators. actives 1.1% (n = 380,000). MCF7-BRCA1-FFLuc reporter, luminescence, 48 h; response scale: scaled: vehicle 0%, 10 µM genistein 100%. AID 624202; further: potency means the concentration at half of the fitted maximal effect; nearly all actives have a fitted effect of over 80% in size
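48 h compound treatment of MCF7-BRCA1-FFLuc cells (phenol-red free MEM, 37 °C), then 15 min with luciferase substrate and luminescence imaging.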
p53 reactivator – mutant p53 re-activation in reporter cells; H1299 p53-A138V BP100-luciferase reporter, luminescence, 24 h; Potency, µM (series often up to 92.2 µM), for the others: at the top dose activity change, positive = activation, usual class: activators; actives 0.063% (n = 320,000); AID 504706; further: potency means the concentration at half of the fitted maximal effect; % of control where 0% means no effect; nearly all actives have a fitted effect of over 45% in size
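H1299 (p53-null), stable ts p53-A138V + BP100-Luc; 1000 cells/well, Opti-MEM/10% FBS; cpd 4 pt, 1:5; 24 h, 37 deg C, 5% CO2; detection reagent 10 min RT; luminescence.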
Gal4-VP16 FLuc – inhibits Gal4-VP16 luciferase reporter, ROR gamma counter-screen; AID 2546; actives 3.5% (n = 310,000); Drosophila S2 Gal4-VP16 UAS-luciferase, luminescence, 20 h; Potency, µM (highest dose often 53.6 µM), without a hit: at the highest dose activity, negative = inhibition, most hits filed as inhibitors;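 further: Gal4-VP16 expression switched on by copper sulfate through the metallothionein promoter; potency means the concentration at half of the fitted maximal effect; on the % scale 0 is the no-effect control and ±100 the full control effect; nearly all actives have a fitted effect of over 50% in size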
Giardia kill – Giardia lamblia killing | actives 0.15% (n = 340,000) | activity change, % at 7.66 µM, hits read low | Giardia lamblia trophozoite viability | AID 540267; in the data active means activity change below about -80%; inconclusive means between about -30% and that limit;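 further: parasites exposed to compound for two days anaerobically before the ATP read; on the % scale 0 is the no-effect control and ±100 the full control effect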
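ATP-content bioluminescence gauges trophozoite survival. Cells (100/well) receive compound and incubate anaerobically for 48 hrs at 37 deg C; detection reagent follows for 15-30 min at room temperature.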
An asterisk follows results filed as active; ? = inconclusive; · = no result shown; [ ] = remark or other dose. Shown are actives, neighbours in structure and some others; about 7.6% of the full set was active somewhere. Unless noted, the call rests on the fitted dose curve; in most records, active means well fitted curve in the direction sought with a large enough effect; inconclusive means small, poorly fitted or top-dose-only effect, or another doubt; inactive means no such curve, though single readings can be large; an effect the other way counts as inactive or inconclusive.

SMILES	RORg inh	ELG1 repair inh	BRCA1 expr up	p53 reactivator	Gal4-VP16 FLuc	Giardia kill
C=CCn1c(=O)/c(=C/c2cc(OC)c(OC)c(OC)c2)s/c1=C(/C#N)c1nc2ccccc2n1C	-38.0%	4.11µM*	-25.6%	-12.9%	0.2%	35.9
CN(C)c1ccc(C2CCc3ccccc3N2C(=O)c2ccccc2)cc1 (configuration not stated)	·	·	-8.1%	·	·	·
Cc1cc([N+](=O)[O-])ccc1NC(=O)c1cc2ccccc2o1	-16.9%	?	7.94µM*	·	8.3%	-11.6
CN(C(=O)c1cccc(NC(=O)c2ccccc2)c1)C1CCCCC1	22.6%	-11.3%	-30.9%	-21.8%	-14.6%	-5.2
COc1ccc(-c2nnc(SCCC(=O)O)n2-c2ccccc2)cc1	12.6µM*	7.9%	-2.1%	-8.6%	-16.8%	-9.2
CCOC(=O)N1CCN(C(=O)c2ccc3c(c2)sc2nc(-c4ccc(OC)cc4)cn23)CC1	36.7%	?	-11.5%	-0.1%	-6.5%	12.6
CCOC(=O)c1c(C)[nH]c2cc(Br)c(O)cc12	?	?	-40.3%	?	0.5%	14.0
O=C(N/N=C/c1cc(Br)ccc1O)c1ccncc1	6.31µM*	?	-23.7%	7.4%	?	-7.6
CC(C)C(=O)NC(=S)NCC(=O)c1ccccc1	11.2µM*	29.9%	65.1%	9.6%	?	-17.3
CC[C@H](C)[C@H](N)C(=O)N[C@@H](CCCCN)C(=O)N[C@H](C(=O)N[C@@H](C)C(=O)N[C@H](C(=O)O)C(C)C)C(C)C	-3.0%	·	·	·	-15.6%	·
S=C(NCCc1ccccc1)Nc1ccccc1Cl	5.62µM*	15.6%	40.4%	10.3%	10µM*	-14.9
CCc1ccc(-c2cc(C(=O)N/N=C/c3ccccn3)[nH]n2)cc1	12.6µM*	18.6%	-1.2%	11.1%	?	4.3
S=C(NCc1ccc(Cl)cc1)NCc1ccccn1	15.8µM*	2.9%	-9.2%	-4.6%	?	-14.1
N#Cc1ccsc1NC(=O)CCc1ccccc1	?	?	-17.8%	-0.1%	?	7.7
O=C(O)CC(C(=O)Nc1ccc(Cl)cc1Cl)C1CCCO1 (configuration not stated)	2.2%	8.3%	-1.7%	-1.1%	-8.4%	18.3
O=C(/C=C/c1ccccc1)NC(NC(=S)Nc1cccc(Cl)c1)C(Cl)(Cl)Cl (configuration not stated)	?	?	-89.3%	-25.5%	17.8µM*	-11.4
COC(=O)N1C(=O)[C@@](c2ccccc2)(C(C)C)N1C(=O)OC	10µM*	-17.2%	0.0%	-9.5%	0.9%	-18.7
CN(C)c1ccc(C(=O)NCC2CCCO2)cc1 (configuration not stated)	-35.1%	?	103.8%	?	2.6%	?
COc1ccccc1C(=O)NCC(=O)NNC(=O)C1COc2ccccc2O1 (configuration not stated)	·	-0.6%	-1.8%	-1.1%	·	-5.1
Cn1c(SCC(=O)c2ccccc2)nnc1-c1ccccn1	18.0%	?	11.2µM*	9.6%	1.8%	-5.2
Cc1ccc(Sc2c(O)c3ccccc3n(C)c2=O)cc1	-4.3%	-28.8%	-11.1%	-6.5%	-2.1%	0.0
S=c1[nH]nc(-c2cc(-c3ccccc3)n[nH]2)n1/N=C/c1ccc(Cl)c(Cl)c1	10µM*	19.1%	-31.5%	?	7.94µM*	-15.4
C[C@@H]1CN([C@@H](C)CO)C(=O)Cc2cc(NC(=O)Nc3cccc4ccccc34)ccc2O[C@@H]1CN(C)S(C)(=O)=O	·	12.8%	0.0%	-3.6%	·	-13.9
CC(C)N1C(=S)N(Cc2ccco2)C(=O)C1CC(=O)Nc1ccccc1 (configuration not stated)	17.8µM*	?	-13.5%	2.1%	-7.6%	3.7
CCOC(=O)N1CCN(C(=S)NC(=O)c2c(-c3c(Cl)cccc3Cl)noc2C)CC1	0.251µM*	?	-1.1%	-3.6%	0.794µM*	-11.6
SMILES	RORg inh	ELG1 repair inh	BRCA1 expr up	p53 reactivator	Gal4-VP16 FLuc	Giardia kill
N#C/C(=C(/O)CCl)c1nc2ccccc2[nH]1	5.01µM*	-12.0%	-95.7%	-17.6%	10µM*	26.1
N#CCC(=O)N/N=C/c1c2ccccc2cc2ccccc12	11.2µM*	-7.3%	11.5%	-0.5%	?	-26.9
COc1ccc(C(=O)Oc2cccc(Nc3ncnc4ccccc34)c2)cc1OC	-8.8%	16.4µM*	-16.6%	6.4%	?	-12.6
COc1ccc(-c2cc3nc(-c4ccccc4)cc(N4CCC(O)CC4)n3n2)cc1	4.4%	16.4µM*	-96.8%	-2.9%	-21.5%	5.2
S=C1NC[C@H](Cc2cccc3ccccc23)N1CC1CCCCC1	0.708µM*	-17.5%	0.0%	12.3%	5.01µM*	-1.8
Cc1ccccc1C(=O)N/N=C/c1ccc(Sc2ccccn2)o1	1.2%	-0.9%	-22.5%	-2.3%	0.9%	9.6
COC(=O)N1C(=O)[C@@](c2ccc(OC)cc2)(C(C)C)N1C(=O)OC	-39.6%	?	-32.9%	·	-3.1%	13.6
CCCCOc1ccc(CN(C)c2ncnc(N)n2)cc1	?	-9.5%	-58.1%	?	27.1%	-9.7
O=C(Cn1cnc2ccccc21)Nc1ccc(F)c(F)c1	?	?	-8.6%	-2.0%	-1.5%	0.3
C=CCNc1cccc(Br)c1	·	·	3.8%	·	·	25.8
Fc1ccccc1CSc1nc2ncc(Br)cc2[nH]1	-12.4%	?	11.2µM*	15.6%	23.7%	12.1
COc1ccc(/C=C2\OC(=O)c3c(OC)cccc32)cc1OC	-16.6%	?	10µM*	6.5%	-7.1%	-20.1
COc1cc(OC)c(NC(=S)NCc2ccccc2)cc1Cl	11.2µM*	-1.4%	-3.3%	-0.6%	?	-16.1
FC(F)(F)c1cccc(N2CCN(C(=S)NC3CCCCC3)CC2)c1	15.8µM*	-19.1%	-67.7%	3.1%	?	-2.3
S=C(N/N=C/c1ccc2ncccc2c1)Nc1ccccc1	1.26µM*	?	-58.1%	-7.8%	?	9.5
O=C(Nc1ccccc1)OCc1cnc(Cl)s1	36.0%	?	14.3%	-2.2%	6.4%	7.4
Cc1ccc(Nc2cc(C)nc(N3CCOCC3)n2)cc1	12.5%	?	9.3%	-7.6%	-6.1%	-4.1
O=C(c1cccc([N+](=O)[O-])c1)N1CC2C3C=CC(C3)C2C1 (configuration not stated)	11.7%	2.0%	-0.1%	22.9%	-7.1%	8.5
